Most compounds without a hit are left out; they make up all but 8% or so of the library.
HT1080NT lethal: kills 2HG-producing HT-1080-NT fibrosarcoma cells. actives 1.6% (n = 360,000). HT-1080-NT fibrosarcoma viability, CellTiter-Glo ATP luminescence, 48 h. AID 686970. Potency, µM (series often up to 46.1 µM), for the others: at the top dose activity, negative = less viability, most hits filed as cytotoxic;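 also: NT is the 2HG producing partner of a matched IDH1 knockdown line; 0% = DMSO-treated cells and -100% = media-only wells without cells; nearly all actives have a fitted effect of over 55% in size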
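Compounds were tested in concentration-response format on HT-1080-NT cells for 48 hours at 37 degrees C. Cell viability came from CellTiter-Glo luminescence; curves were classified by r2, response magnitude and activity.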
KB-V1 MDR tox: KB-V1 MDR subline cytotoxicity; KB-V1 MDR cells viability, CellTiter-Glo, 72 h; AID 1347076; actives 3.4% (n = 400,000); Potency, µM (series often up to 46.1 µM), actives largely listed as cytotoxic; also: % is scaled to controls: 0 for no effect and ±100 for the full control effect; nearly all actives have a fitted effect of over 60% in size
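KB-V1 cells (P-gp-expressing MDR subline of KB-3-1) in phenol-red-free DMEM with 10% FBS were exposed to library compounds over a concentration series for 72 h at 37 degrees C. Viability read by CellTiter-Glo luminescence; concentration-effect curves fitted after normalization.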
MCF10A rerep: induces DNA re-replication in MCF 10a normal breast cells | Potency, µM (highest dose often 46.1 µM), for the others: at the top dose activity, positive = re-replication, usual class: activators | MCF 10A DNA re-replication, Hoechst nuclear intensity, 48 h | AID 624296 | actives 2.9% (n = 350,000); also: % of control where 0% means no effect; nearly all actives have a fitted effect of over 50% in size
HT1080 IDH1KD tx: kills HT-1080 cells with IDH1 knockdown; HT-1080 IDH1 knockdown viability, ATP luminescence, 48 h; Potency, µM (series often up to 46.1 µM), inactives show at the highest dose activity, negative = toxicity, actives largely listed as cytotoxic; actives 2% (n = 360,000); AID 686971;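 also: 0% = DMSO wells and -100% = cell-free medium wells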
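After a 2 h attachment period, IDH1KD HT-1080 cells took pin-transferred compound for 48 h at 37 °C; ATP-based luminescence after 10 min room-temperature reagent incubation reported viability.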
KB-3-1 cytotox: kills parental KB-3-1 adenocarcinoma cells; KB-3-1 viability, CellTiter-Glo ATP luminescence, 72 h; Potency, µM (doses to about 46.1 µM), usual class: cytotoxic; actives 1.4% (n = 400,000); also: % is scaled to controls: 0 for no effect and ±100 for the full control effect; nearly all actives have a fitted effect of over 60% in size
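Here the drug-naive KB-3-1 line serves as comparator for MDR sub-line selectivity; cells received compound titrations, 72 h at 37 °C, then CellTiter-Glo readout.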
SW480 rerep: inducers of DNA re-replication in SW480 colon cancer cells; Potency, µM (titrated, usually from 46.1 µM), for inactives: at the highest dose re-replication activation, actives largely listed as activators; actives 1.8% (n = 340,000); AID 624297; SW480 DNA re-replication, Hoechst DNA content imaging, 48 h; also: % of control where 0% means no effect; nearly all actives have a fitted effect of over 55% in size
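Compounds, transferred as 23 nL by pin tool, were incubated with cells for 48 hr; DNA content per nucleus was then quantified by Hoechst staining and fluorescence plate imaging.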
The depositor's hits bear a star; i = inactive; ? = inconclusive; . = not tested or not shown; ! = not active in a repeat. Calls follow the shape of the dose curve; as a rule, active = well fitted curve in the direction sought with a large enough effect; inconclusive = small, poorly fitted or top-dose-only effect, or another doubt; inactive = no such curve, though single readings can be large; an effect the other way counts as inactive or inconclusive. Potency is read from the fitted curve at half-maximal effect.

SMILES	HT1080NT lethal	KB-V1 MDR tox	MCF10A rerep	HT1080 IDH1KD tx	KB-3-1 cytotox	SW480 rerep
O=C(CSc1oc(-c2ccco2)nc1S(=O)(=O)c1ccc(Cl)cc1)c1ccc(Cl)cc1	.	i	.	.	i	.
CC(=O)Nc1nnc([N+](=O)[O-])s1	-23.1%	i	.	-2.3%	i	.
CC(=O)Nc1ccc(S(=O)(=O)N(C)S(=O)(=O)c2ccc(F)cc2)cc1	6.1%	16.4µM*	13.2%	?	i	-0.8%
Cc1ccc(C(=O)N/C(=C/c2cccs2)C(=O)N2CCCCCC2)cc1	2.2%	i	-4.3%	-0.8%	i	1.2%
CCOC(=O)C(C)Sc1ccc2nnc(-c3ccc(F)cc3)n2n1 (stereo not given)	18.4%	14.6µM*!	15.8%	9.3%	?	2.0%
COc1cccc(/C=C2/CCC(CN(C)C)C2=O)c1 (stereo not given)	?	?	2.31µM*	?	?	5.8µM*
COc1ccc(NC(=O)c2nc[nH]c2C(=O)Nc2ccccc2C)cc1	?	?	?	?	5.8µM*	18.4µM*
Cc1ccc(S(=O)(=O)N2[C@H](CC(=O)c3cccs3)OC[C@@H]2C(C)C)cc1	?	18.4µM*	.	?	18.4µM*	.
Cc1ccccc1-n1cc(C(=O)c2cc(Cl)ccc2O)cc(C#N)c1=O	-0.2%	14.6µM*	-3.2%	-0.8%	?	-20.3%
COc1ccc(C(=O)Nc2ccccc2C(N)=O)cc1	-3.3%	i	1.1%	-16.2%	?	-9.4%
CCCCCCOC(=O)Nc1ccc(S(=O)(=O)Nc2cccc([N+](=O)[O-])c2)cc1	-0.6%	20.6µM*	?	-0.3%	i	-3.3%
COc1cc2c(cc1NC(=O)C(C)Oc1ccccc1)oc1ccccc12 (stereo not given)	.	i	.	.	i	.
Nc1nc(Nc2ccccc2F)sc1C(=O)c1ccccc1	-9.9%	i	?	-26.6%	10.3µM*	?
COc1cccc2sc(N(CCN(C)C)C(=O)/C=C/c3cccs3)nc12	-15.5%	i	?	?	i	17.8%
CCc1nc2c(OCc3cc(Cl)cc(Cl)c3)cccn2c1N(C)C(=O)Nc1ccccc1OC	?	20.6µM*	.	?	?	.
CC(C)(C)NC(=O)C(OC(=O)Cn1nnc(-c2ccc(F)cc2)n1)c1ccncc1 (stereo not given)	-1.3%	i	20.6µM*	8.9%	i	12.4%
COCCNc1nc(NCC2CCCCC2)c2sc(-c3ccccc3)cc2n1	18.4µM*	?	.	18.4µM*	?	.
CCC(C)(C)NC(=O)c1cc(C(=O)OC)cc([N+](=O)[O-])c1	-7.0%	i	-0.8%	-7.1%	i	2.3%
CCc1cccc(NC(=O)c2cc(S(=O)(=O)N3CCCCCC3)cn2C)c1	.	i	.	.	i	.
O=C(NCCCN1CCN(c2ccc(F)cc2)CC1)Nc1ccccc1Cl	.	i	.	.	i	.
CC[n+]1c(C)cc2c(sc3ccccc32)c1C	5.17µM*	i	19.0%	?	2.59µM*	-6.7%
COc1cccc(NC(=O)CSC2=C(C#N)C(c3ccco3)C3=C(CCCC3=O)N2)c1 (stereo not given)	9.2µM*	?	25.1µM*	7.31µM*	?	12.6µM*
CCOC(=O)C1=NN(c2ccc(C)cc2)CC1C(=O)OC (stereo not given)	8.7%	?	?	0.6%	i	?
CCCn1c(=O)[nH]c(=O)c2c1nc(-c1ccccc1OC(F)F)n2CCOC	1.6%	18.4µM*	5.6%	4.0%	i	1.1%
O=C(N/N=C/c1cccs1)c1c[nH]c2ccccc12	13.2%	?	3.4%	23.6%	i	-0.6%
SMILES	HT1080NT lethal	KB-V1 MDR tox	MCF10A rerep	HT1080 IDH1KD tx	KB-3-1 cytotox	SW480 rerep
COCCNC(=O)C1CC(c2ccc(F)cc2)=NO1 (stereo not given)	4.8%	i	10.6%	0.1%	i	1.0%
COCCn1cnc2c1c(=O)n(CC(=O)NCC(F)(F)F)c(=O)n2Cc1ccccc1	5.6%	i	5.1%	12.5%	i	-9.3%
CC(=O)Nc1ccc(C=C(C#N)c2ccc(C)cc2)cc1	-1.1%	i	.	0.5%	i	.
CCOc1ccccc1NC(=O)C(OC(=O)c1ccc(CC)cc1)c1ccccc1 (stereo not given)	-11.1%	i	6.7%	-2.1%	?	-5.2%
OCCN(CCO)c1nc(N2CCCCC2)c2nc(N(CCO)CCO)nc(N3CCCCC3)c2n1	?	.	6.99µM*	-26.1%	.	11.6µM*!
Cc1ccc([N+](=O)[O-])c(C(=O)N/N=C/c2cccnc2)c1	-2.2%	i	4.9%	1.3%	i	-3.5%
Cc1ccc(NC(=O)c2cc(N3C(=O)C=CC3=O)ccc2N2CCOCC2)cc1	?	i	13µM*	23.1µM*	?	?
COc1cc2c(cc1OC)C(C)N(C(=O)c1cccc([N+](=O)[O-])c1)CC2 (stereo not given)	-9.0%	?	17.4%	-26.6%	i	1.1%
O=C(CNC(c1ccccc1)c1ccccc1)Nc1ccccc1-c1ccccc1	-17.3%	14.6µM*	?	-29.0%	?	2.8%
Cc1ccc2cccc(NC(=O)COc3ccccc3[N+](=O)[O-])c2n1	.	i	.	.	i	.
CC(NC(=O)CSC(=S)N1CCCC1)c1ccc(S(N)(=O)=O)cc1 (stereo not given)	-12.4%	i	2.6%	-6.5%	i	-4.8%
COc1cc(CNc2ncnc3c2ncn3[C@H]2CN(Cc3ccccc3)C[C@@H](COC(C)=O)O2)cc(OC)c1OC	18.0%	i	.	-2.7%	i	.
Cc1ccc(C(=O)COC(=O)C2C3C=CC(C3)C2C(=O)OCC(=O)c2ccc(C)c(C)c2)cc1C (stereo not given)	2.5%	16.4µM*	2.9%	-1.2%	?	2.0%
O=[N+]([O-])c1ccccc1-c1ccc(/C=N/n2cnnc2)o1	4.9%	?	-5.8%	-20.6%	i	-1.4%
COc1ccccc1NC(=O)C(Cc1ccccc1)NS(=O)(=O)c1ccc2c(c1)c(=O)n(C)c(=O)n2C (stereo not given)	.	i	.	.	i	.
CCOc1ccc(/C=C/C(O)=C2/C(=O)NC3(C)CC2c2ccccc2O3)cc1OC (stereo not given)	-24.0%	?	8.2µM*	?	?	9.2µM*
Cc1nc2ccccc2n1CC(=O)NN	-7.3%	i	-3.5%	-0.9%	i	-2.7%
COc1ccc(NS(=O)(=O)c2ccc(OC)c(OC)c2)cc1OC	2.1%	20.6µM*	-0.8%	0.7%	i	-6.1%
COc1ccc(OC)c(/C=N\NC(=O)c2ccc(-c3ccccc3)cc2)c1	3.5%	i	?	14.9%	i	0.9%
CCn1c(COc2ccccc2)nnc1SCC(=O)Nc1cc(OC)ccc1OC	-3.8%	13µM*	3.1%	-9.6%	i	4.5%

Bioassay records from PubChem BioAssay.
